# Laboratory results as given in ChEMBL document CHEMBL2218924, “A broad activity screen in support of a chemogenomic map for kinase signalling research and drug discovery” (Biochem J, 2013).
# Experiments:
# [1] = target: G protein-coupled receptor kinase 5 (Homo sapiens) (UniProt P34947); conditions: at 1 µM
# [2] = target: G protein-coupled receptor kinase 6 (Homo sapiens) (UniProt P43250); conditions: at 1 µM
# Sequence of G protein-coupled receptor kinase 6 (Homo sapiens) (P43250 whole entry, looked up): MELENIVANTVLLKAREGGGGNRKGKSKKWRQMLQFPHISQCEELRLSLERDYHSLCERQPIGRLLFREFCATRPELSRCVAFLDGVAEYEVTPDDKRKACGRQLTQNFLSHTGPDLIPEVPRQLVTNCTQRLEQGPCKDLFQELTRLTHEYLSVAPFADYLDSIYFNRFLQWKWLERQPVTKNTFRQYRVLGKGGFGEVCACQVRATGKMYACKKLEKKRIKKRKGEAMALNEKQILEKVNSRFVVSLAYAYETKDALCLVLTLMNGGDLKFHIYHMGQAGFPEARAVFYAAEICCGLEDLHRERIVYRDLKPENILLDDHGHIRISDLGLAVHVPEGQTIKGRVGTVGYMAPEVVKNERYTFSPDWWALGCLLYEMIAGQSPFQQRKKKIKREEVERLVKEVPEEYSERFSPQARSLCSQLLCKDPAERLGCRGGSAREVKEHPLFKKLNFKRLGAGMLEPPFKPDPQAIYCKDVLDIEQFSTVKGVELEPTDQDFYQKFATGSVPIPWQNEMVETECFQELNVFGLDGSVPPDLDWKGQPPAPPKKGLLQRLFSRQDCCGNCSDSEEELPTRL
# Sequence of G protein-coupled receptor kinase 5 (Homo sapiens) (P34947 whole entry, looked up): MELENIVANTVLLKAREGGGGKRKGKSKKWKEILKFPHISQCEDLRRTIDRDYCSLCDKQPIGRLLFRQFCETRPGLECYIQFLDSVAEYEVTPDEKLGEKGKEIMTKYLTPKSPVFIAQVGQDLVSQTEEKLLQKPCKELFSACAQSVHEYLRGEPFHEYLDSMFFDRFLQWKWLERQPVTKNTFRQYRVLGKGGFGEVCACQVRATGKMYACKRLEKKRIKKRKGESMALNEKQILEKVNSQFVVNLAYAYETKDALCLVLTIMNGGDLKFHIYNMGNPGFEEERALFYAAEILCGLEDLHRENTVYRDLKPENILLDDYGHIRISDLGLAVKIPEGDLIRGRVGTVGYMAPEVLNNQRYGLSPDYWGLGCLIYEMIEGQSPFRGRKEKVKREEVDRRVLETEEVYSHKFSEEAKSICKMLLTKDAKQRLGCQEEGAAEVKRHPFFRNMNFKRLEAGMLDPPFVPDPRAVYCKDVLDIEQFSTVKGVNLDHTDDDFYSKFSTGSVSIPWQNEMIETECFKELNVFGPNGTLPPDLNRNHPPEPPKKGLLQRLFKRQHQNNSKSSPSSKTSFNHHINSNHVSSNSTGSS
SMILES,residual activity [1],residual activity [2]
Cn1nc2c3c(cccc31)C(=O)c1ccccc1-2,102%,93%
O=c1c2ccccc2[nH]c(=S)n1CCN1CCC(=C(c2ccc(F)cc2)c2ccc(F)cc2)CC1,101%,91%
Nc1n[nH]c2nnc(-c3c(-c4ccccc4)nn4ccccc34)cc12,93%,87%
CC(=O)c1ccc(N2CCOCC2)cc1O,105%,95%
O=C1Nc2ccc(Br)cc2/C1=C\c1cc2c([nH]1)CCCC2,104%,102%
O=c1cc(N2CCOCC2)oc2c1ccc1ccccc12,103%,96%
Nc1n[nH]c2nc3ccccc3nc12,98%,93%
Cc1cncc2cccc(S(=O)(=O)N3CCCN(C(=O)CN)C[C@H]3C)c12,98%,84%
Cc1ccc(S(=O)(=O)/C=C/C#N)cc1,96%,92%
CN(C)c1ccc(/C=C2\C(=O)Nc3ccccc32)cc1,91%,97%
O=C(CCCc1ccc(-c2ccccc2F)cc1)Nc1ccc(O)cc1,101%,101%
O=C1NC(=O)c2c1c1c3ccccc3[nH]c1n1cncc21,83%,82%
NCCNc1ncc(C(N)=O)c(Nc2cccc(C(F)(F)F)c2)n1,105%,100%
Cc1nc(-c2ccccc2)c(-c2ccncc2)o1,104%,103%
N#CC(C#N)=C(N)/C(C#N)=C/c1ccc(O)cc1,,94%
Nc1ccc2ncnc(NCCc3ccc(Oc4ccccc4)cc3)c2c1,104%,105%
CO[C@H]1C[C@@H]2CC[C@@H](C)[C@@](O)(O2)C(=O)C(=O)N2CCCC[C@H]2C(=O)O[C@H]([C@H](C)C[C@@H]2CC[C@@H](O)[C@H](OC)C2)CC(=O)[C@H](C)/C=C(\C)[C@@H](O)[C@@H](OC)C(=O)[C@H](C)C[C@H](C)/C=C/C=C/C=C/1C,95%,89%
Nc1ncnc2[nH]nc(Nc3ccc(F)cc3)c12,103%,97%
COc1cc2ncnc(Nc3ccc(O)c(Br)c3)c2cc1OC,89%,85%
O=C1NC(=O)C(c2c[nH]c3ccccc23)=C1c1c[nH]c2ccccc12,,98%
Cc1ccc(NC2=CC(=O)c3sc(C)nc3C2=O)cc1,93%,96%
NC(=O)c1ccc(-c2nc(-c3ccc4c(c3)OCCO4)c(-c3ccccn3)[nH]2)cc1,,95%
O=C1NC(=O)/C(=C/c2ccc3c(c2)OC(F)(F)O3)S1,92%,93%

SMILES,residual activity [1],residual activity [2]
Cc1cc(Nc2nc(-c3ccccc3)nc3ccccc23)n[nH]1,,76%
O=C1Nc2ccccc2/C1=C1/Nc2ccccc2/C1=N\OCCC(O)CO (stereo unspecified),,68%
COc1ccc(S(=O)(=O)N(CCO)c2ccccc2CN(C)C/C=C/c2ccc(Cl)cc2)cc1,97%,91%
CCN1/C(=C/C(C)=O)Sc2ccc(OC)cc21,,100%
O=C(c1ccccc1)c1ccc(N2CCOCC2)cc1O,,96%
CCOC(=O)c1c(C)[nH]c(/C=C2\C(=O)Nc3ccccc32)c1C,,98%
c1ccc(-c2n[nH]c3c2oc2ccccc23)cc1,91%,99%
O=C(Nc1cccc(Nc2nccc(Nc3cccc(C(F)(F)F)c3)n2)c1)C1CC1,94%,99%
O=C(O)/C=C/c1cc(Br)c(Br)c(Br)c1Br,,99%
COc1ccc(Cl)cc1NC(=O)Nc1cc(C)nc2ccccc12,,98%
COc1ccc(-c2cnc3c(-c4ccsc4)cnn3c2)cc1,,99%
O=C1Nc2ccc(Cl)cc2/C1=C/c1cc(Cl)c(O)c(Cl)c1,,90%
CC[n+]1c(/C=C/N(C)c2ccccc2)n(-c2ccccc2)c2ccc(-c3nc4ccccc4s3)cc21,108%,101%
c1ccc(-c2n[nH]cc2-c2ccnc3ccccc23)nc1,103%,96%
COc1cc2nccc(Oc3ccc(NC(=S)NC(=O)c4ccccc4C)cc3)c2cc1OC,98%,87%
Nc1ncnc2c1cnn2-c1ccccc1,,93%
CC(C)n1cnc2c(NCc3ccccc3)nc(NCCCO)nc21,101%,96%
CCN(CC)C(=O)c1ccc(Nc2nc(OCC3CCCCC3)c3nc[nH]c3n2)cc1,,97%
NC(=O)c1cccc(-c2cc(Nc3ccc(OC(F)(F)F)cc3)ncn2)c1,,94%
O=[N+]([O-])c1ccc(-c2nc(-c3ccc(F)cc3)c(-c3ccncc3)[nH]2)cc1,101%,102%
N#Cc1c(NC(=O)c2cccc3ccccc23)sc2c1CCCC2,,98%
O=Nc1c(-c2c(O)[nH]c3ccccc23)[nH]c2ccccc12,92%,81%
CC#CC(=O)Nc1cc2c(Nc3ccc(F)c(Cl)c3)ncnc2cn1,100%,95%
